Measurements published in PubChem BioAssay AID1159580 (chemical genetic matrix, 2015).
Several values for one entry are separate records, joined by “and”; a condition that tells them apart may be missing. Identical values can stand only once. About 2,000 (36%) of roughly 5,500 compounds were called active. Roughly 18% stayed inconclusive and do not appear here. Rule as the data show it: active = normalized growth mostly below about 0.91 (no sharp cut-off); inconclusive = no clear call, values can overlap the other calls; inactive = mostly above about 0.92. The list shows a part of the results.

Assay: chemical genetic growth profiling, strain panel (AID 1159580);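 also: tested at 20 µM; growth read once vehicle control cultures reached saturation at 30 °C; 1 = growth at the plate median or of vehicle wells; lower values mean less growth of the strain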
Details: S. cerevisiae deletion strains, growth OD

Measured: normalized growth

COc1cc(O)c2c(c1)C(=O)c1cc(C)cc(O)c1C2=O
active: locus YDR137W, strain rgp1, stronger effect = lower value 0.76
inactive: locus YAL013W, strain DEP1, stronger effect = lower value 0.991 | locus YAL021C, strain ccr4, stronger effect = lower value 0.987 | locus YAL026C, strain drs2, stronger effect = lower value 0.997 | locus YAL030W, strain snc1, stronger effect = lower value 0.98 | locus YBL061C, strain skt5, stronger effect = lower value 0.994 | locus YBR009C, strain hhf1, stronger effect = lower value 1 | locus YBR021W, strain FUR4, stronger effect = lower value 1.04 | locus YBR023C, strain chs3, stronger effect = lower value 0.988 | locus YBR171W, strain sec66, stronger effect = lower value 0.995 | locus YBR229C, strain ROT2, stronger effect = lower value 1.01 | locus YBR231C, strain swc5, stronger effect = lower value 0.993 | locus YBR279W, strain paf1, stronger effect = lower value 0.998 | locus YCL011C, strain gbp2, stronger effect = lower value 1 | locus YCL016C, strain dcc1, stronger effect = lower value 0.98 | locus YCL029C, strain bik1, stronger effect = lower value 1 | locus YCL061C, strain MRC1, stronger effect = lower value 0.977 | locus YCL069W, strain vba3, stronger effect = lower value 0.995 | locus YCR088W, strain abp1, stronger effect = lower value 0.993 | locus YDL005C, strain med2, stronger effect = lower value 0.971 | locus YDL035C, strain GPR1, stronger effect = lower value 0.997 | locus YDL040C, strain nat1, stronger effect = lower value 0.99 | locus YDL074C, strain BRE1, stronger effect = lower value 0.974 | locus YDL101C, strain DUN1, stronger effect = lower value 1 | locus YDL134C, strain PPH21, stronger effect = lower value 1 | locus YDL185W, strain tfp1, stronger effect = lower value 1 | locus YDL192W, strain arf1, stronger effect = lower value 1.01 | locus YDR001C, strain nth1, stronger effect = lower value 0.998 | locus YDR069C, strain doa4, stronger effect = lower value 0.981 | locus YDR101C, strain arx1, stronger effect = lower value 0.986 | locus YDR150W, strain NUM1, stronger effect = lower value 1.02 | locus YDR159W, strain sac3, stronger effect = lower value 0.965 | locus YDR162C, strain NBP2, stronger effect = lower value 0.982 | locus YDR195W, strain ref2 1.01 | locus YDR297W, strain sur2, stronger effect = lower value 0.977 | locus YDR318W, strain mcm21, stronger effect = lower value 0.971 | locus YDR334W, strain swr1, stronger effect = lower value 1 | locus YDR335W, strain msn5, stronger effect = lower value 0.99 | locus YDR388W, stronger effect = lower value 1 | locus YDR392W, strain spt3, stronger effect = lower value 0.95 | locus YDR502C, strain sam2, stronger effect = lower value 0.989 | locus YEL003W, strain gim4, stronger effect = lower value 0.997 | locus YEL037C, strain rad23, stronger effect = lower value 1.01 | locus YEL061C, strain CIN8 (second series), stronger effect = lower value 0.995 | locus YER015W, strain faa2, stronger effect = lower value 0.999 | locus YER016W, strain bim1, stronger effect = lower value 0.976 | locus YER110C, stronger effect = lower value 1.01 | locus YER111C, strain swi4, stronger effect = lower value 0.987 | locus YER155C, strain BEM2 (second series), stronger effect = lower value 0.973 | locus YER155C, strain BEM2, stronger effect = lower value 1.01 | locus YER167W, strain BCK2, stronger effect = lower value 0.994 | locus YFR010W, strain ubp6, stronger effect = lower value 1.02 | locus YGL078C, strain dbp3, stronger effect = lower value 1.01 | locus YGL086W, strain mad1, stronger effect = lower value 1 | locus YGL167C, strain pmr1, stronger effect = lower value 0.977 | locus YGL173C, strain kem1, stronger effect = lower value 0.993 | locus YGL227W, strain vid30, stronger effect = lower value 1 | locus YGL240W, strain doc1, stronger effect = lower value 0.98 | locus YGL248W, strain PDE1, stronger effect = lower value 1.01 | locus YGL253W, strain hxk2, stronger effect = lower value 1.01 | locus YGR078C, strain PAC10, stronger effect = lower value 0.989 | locus YGR135W, strain pre9, stronger effect = lower value 0.992 | locus YGR229C, strain SMI1, stronger effect = lower value 0.968 | locus YGR252W, strain gcn5, stronger effect = lower value 1.06 | locus YHR013C, strain ard1, stronger effect = lower value 0.997 | locus YHR027C, strain rpn1, stronger effect = lower value 0.999 | locus YHR030C, strain SLT2, stronger effect = lower value 1.01 and 1 | locus YHR079C, strain IRE1 (second series), stronger effect = lower value 0.981 | locus YHR079C, strain IRE1, stronger effect = lower value 1.04 | locus YHR094C, strain hxt1, stronger effect = lower value 1 | locus YHR129C, strain ARP1, stronger effect = lower value 0.998 | locus YHR142W, strain chs7, stronger effect = lower value 1.04 | locus YHR200W, strain rpn10, stronger effect = lower value 1 | locus YIL066C, strain RNR3, stronger effect = lower value 1.01 | locus YIL073C, strain SPO22, stronger effect = lower value 0.991 | locus YIL125W, strain kgd1, stronger effect = lower value 0.994 | locus YIR030C, strain dcg1, stronger effect = lower value 0.993 | locus YJL092W, strain hpr5, stronger effect = lower value 0.997 | locus YJL095W, strain BCK1 (second series), stronger effect = lower value 0.972 | locus YJL095W, strain BCK1, stronger effect = lower value 0.883 and 0.965 | locus YJL115W, strain asf1, stronger effect = lower value 1 | locus YJL129C, strain trk1, stronger effect = lower value 0.981 | locus YJL134W, strain LCB3, stronger effect = lower value 1.01 | locus YJL154C, strain vps35, stronger effect = lower value 0.991 | locus YJL164C, strain tpk1, stronger effect = lower value 0.995 | locus YJL166W, strain qcr8, stronger effect = lower value 0.989 | locus YJL168C, strain set2, stronger effect = lower value 1 | locus YJL187C, strain SWE1 (second series), stronger effect = lower value 1 | locus YJL187C, strain SWE1, stronger effect = lower value 0.985 | locus YJR043C, strain POL32, stronger effect = lower value 1 | locus YJR066W, strain TOR1, stronger effect = lower value 0.987
